TDP1 cell noCPT = qHTS for Inhibitors of human tyrosyl-DNA phosphodiesterase 1 (TDP1): qHTS in cells in absence of CPT | DT40 Tdp1-/- hTDP1 cells, no CPT, ATP luminescence, 48 h | Potency, µM (series often up to 46.2 µM), for the others: top-dose activity change, negative = growth inhibition, hits mostly inhibitors | 15% of 420,000 active; note: potency is the fitted concentration of half-maximal effect; nearly all actives have a fitted effect of over 55% in size
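Growth kinetics read by CellTiter-Glo luminescence after ≥48 hr at 37 °C. Cells: DT40 Tdp1-/- stably carrying human TDP1, 400 per well, compound exposure in the absence of CPT (DMSO vehicle).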
ALOX12 inh = blocks human arachidonate 12S-lipoxygenase; AID 1671190; Potency, µM (titrated, usually from 108 µM), inactives show at the top dose activity change, negative = inhibition, usual class: inhibitors; 1.1% of 580,000 active; purified 12hLO, xylenol orange hydroperoxide absorbance; note: potency is the fitted concentration of half-maximal effect
Target sequence (P18054 whole entry, looked up): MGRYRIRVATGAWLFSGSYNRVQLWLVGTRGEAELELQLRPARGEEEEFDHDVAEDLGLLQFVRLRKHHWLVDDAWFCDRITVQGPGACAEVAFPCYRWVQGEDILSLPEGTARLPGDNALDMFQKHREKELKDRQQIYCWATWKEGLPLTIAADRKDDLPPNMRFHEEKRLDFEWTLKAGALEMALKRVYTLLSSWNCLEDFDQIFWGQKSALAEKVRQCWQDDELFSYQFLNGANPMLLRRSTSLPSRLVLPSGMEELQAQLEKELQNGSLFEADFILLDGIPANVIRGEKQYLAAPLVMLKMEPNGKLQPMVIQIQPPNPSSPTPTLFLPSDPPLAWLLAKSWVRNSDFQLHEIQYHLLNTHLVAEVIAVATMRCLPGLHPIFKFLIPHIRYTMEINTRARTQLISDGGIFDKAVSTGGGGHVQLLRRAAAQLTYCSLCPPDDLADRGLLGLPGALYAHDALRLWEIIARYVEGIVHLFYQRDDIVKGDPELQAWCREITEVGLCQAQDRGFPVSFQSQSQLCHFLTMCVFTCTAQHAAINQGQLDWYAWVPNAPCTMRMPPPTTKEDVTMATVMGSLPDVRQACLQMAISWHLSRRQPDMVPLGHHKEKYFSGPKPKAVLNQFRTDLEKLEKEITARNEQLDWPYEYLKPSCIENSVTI
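Purified human 12hLO (150 nM final) in 25 mM Hepes, 0.01% Triton X-100, pH 7.0 was preincubated 15 min at room temperature with compound. Then 40 uM arachidonic acid was added, 30 min. Hydroperoxide was read by Fe-XO absorbance ratio 573/405 nm.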
IL-1B inflam inh = inhibitors of inflammasome signaling (IL-1 beta secretion); THP-1 LPS/ATP IL-1B secretion, AlphaLISA, 16 h; hits give low values; activity change, % at 57.5 µM; 4.7% of 360,000 active; in the data active = activity change below about -50%; inconclusive = mostly about -30% to -49%
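Secreted IL-1B measured by AlphaLISA bead assay after 16 h compound exposure of THP-1 cells; compounds (final up to 57.5 uM) added 1 h before LPS (250 ng/mL) and ATP (1.25 mM) stimulation; lower signal means less secretion.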
TDP1 cell CPT = growth inhibition of DT40 Tdp1-/-;hTDP1 cells with camptothecin (screen for TDP1 inhibitors). Potency, µM (titrated, usually from 46.2 µM), for inactives: at the highest dose activity change, negative = growth inhibition, actives largely listed as inhibitors. AID 686979. chicken DT40 Tdp1-/-;hTDP1 cells + 20 nM CPT, ATP luminescence, 48 h. 12% of 420,000 active; note: potency is the fitted concentration of half-maximal effect; nearly all actives have a fitted effect of over 55% in size
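Cell growth measured by CellTiter-Glo luminescence after a minimum 48 h, 37 C compound exposure with 20 nM CPT in Tdp1-knockout DT40 cells stably expressing hTDP1, seeded 400/well; qHTS titration format.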
HT1080 IDH1KD tx = kills HT-1080 cells with IDH1 knockdown. AID 686971. Potency, µM (titrated, usually from 46.1 µM), inactives show at the highest dose activity, negative = toxicity, hits mostly cytotoxic. HT-1080 IDH1 knockdown viability, ATP luminescence, 48 h. 2% of 360,000 active;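 note: potency is the fitted concentration of half-maximal effect; 0% = DMSO wells and -100% = cell-free medium wells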
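After a 2 h attachment period, IDH1KD HT-1080 cells took pin-transferred compound for 48 h at 37 °C; ATP-based luminescence after 10 min room-temperature reagent incubation reported viability.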
HT1080-NT tox = kills 2HG-producing HT-1080-NT fibrosarcoma cells; HT-1080-NT fibrosarcoma viability, CellTiter-Glo ATP luminescence, 48 h; Potency, µM (doses to about 46.1 µM), for inactives: at the top dose activity, negative = less viability, hits mostly cytotoxic; 1.6% of 360,000 active;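 note: NT is the 2HG producing partner of a matched IDH1 knockdown line; potency is the fitted concentration of half-maximal effect; 0% = DMSO-treated cells and -100% = media-only wells without cells; nearly all actives have a fitted effect of over 55% in size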
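Viability of the 2HG-overproducing fibrosarcoma line after 48 hours of compound exposure at 37 degrees C was determined by luminescence with CellTiter-Glo, and concentration-effect curves were then fitted and categorized.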
* marks the source's active call; other numbers are inactive results; ? = inconclusive; . = no result shown; ! = not active in a repeat; [ ] = another dose, or the depositor's remark. This is one part of a sample in which hits are shown more often than they occur. Unless noted, calls come from the whole dose curve; as a rule, active = well fitted curve in the direction sought with a large enough effect; inconclusive = small, poorly fitted or top-dose-only effect, or another doubt; inactive = no such curve, though single readings can be large; an effect the other way counts as inactive or inconclusive. Unless noted, % is set by controls: 0 for no effect and ±100 for the full control effect.

SMILES | TDP1 cell noCPT | ALOX12 inh | IL-1B inflam inh | TDP1 cell CPT | HT1080 IDH1KD tx | HT1080-NT tox
O=C1CCN(Cc2ccccc2)C=C1c1ccc(C(F)(F)F)cc1 | ? | ? | 16 | ? | -16% | -3%
CCCCCC(=O)N(CN1C(=O)CCC1=O)c1ccccc1 | -1% | 18% | 18 | 2% | 8% | -12%
O=C(O)COc1cccc(NC(=O)c2ccccc2)c1 | -15% | -17% | -13 | -24% | 0% | -1%
O=C(Nc1nn[nH]n1)c1cccc(S(=O)(=O)N2CCCCCC2)c1 | . | 10µM* | . | . | . | .
COc1cc2c(cc1OC)CN(C(=O)CCOc1ccccc1)CC2 | 18µM* | 14% | 22 | ? | -20% | -15%
O=C(COc1ccccc1)N1CCOCC12CCN(Cc1ccccc1)CC2 | . | 48%[176 µM] | . | . | . | .
O=C(COC(=O)C12CC3CC(CC(C3)C1)C2)Nc1ccc(Cl)cc1[N+](=O)[O-] | . | 35% | . | . | . | .
Clc1ccccc1/C=C/c1ccnc2ccccc12 | ? | -28% | -10 | ? | 0% | -3%
Cc1ccccc1NC(=O)C(C)c1cccc(C(=O)c2ccccc2)c1 (stereo not drawn) | ? | 6% | 27 | -14% | 12% | 5%
COc1cccc(Nc2ncc3nc(C)c(=O)n(C4CC4)c3n2)c1 | ? | ? | . | -12% | . | .
CCOC(=O)C1=C(C)N(C)C(=O)NC1c1cccc(Cl)c1Cl (stereo not drawn) | . | 1% | . | . | . | .
O=C1CC(c2ccco2)CC(O)=C1C=Nc1cc(Cl)ccc1O (stereo not drawn) | 18µM* | 6% | 21 | 15µM* | -27% | -1%
Cc1ccc(/C=N/NC(=O)c2n[nH]c3c2CCCC3)cc1 | 0.92µM* | 248% | . | 0.82µM* | 0.13µM* | 0.16µM*
S=C(NCCc1ccccc1)Nc1ccc(Sc2ccc(Br)cc2)cc1 | . | 35µM* | . | . | . | .
CCc1cccc(NC(=O)c2nc3ccccc3nc2N2CCCC2)c1 | . | -3% | . | . | . | .
O=C(NC1CCC(C(F)(F)F)CC1)C1CCCO1 (stereo not drawn) | . | 15% | . | . | . | .
COC(=O)CC1Oc2ccccc2N(Cc2ccccc2)C1=O (stereo not drawn) | -15% | 442% | 12 | 7% | 1% | 6%
CCC(=O)N1CCCc2cc(S(=O)(=O)N3CCC(C(=O)Nc4ccc(C#N)cc4)CC3)ccc21 | ? | -55% | . | 18µM* | . | .
Cc1cccc(Cn2c(=O)n(CC3CCC(C(=O)N4CCOCC4)CC3)c(=O)c3sccc32)c1 (stereo not drawn) | 18µM* | -16% | . | 23µM* | . | .
COc1ccc(N2CCN(C(=O)CCNS(=O)(=O)c3ccc(C)cc3)CC2)cc1 | ? | -15% | 0 | ? | -4% | 0%
CCC(=O)Nc1ccc2nc(SCc3ccc(F)cc3)sc2c1 | . | 14µM* | . | . | . | .
O=C(NCCCc1ccccc1)Nc1ccccc1 | -18% | -1% | 3 | -17% | 12% | 7%
CCOC(=O)c1c(NC(=O)COc2cccc3c2CCN(CC)C3=O)sc2c1CCC2 | 8.2µM* | -3% | -2 | ? | 12% | 19%
CCOC(=O)c1sc(NC(=O)c2ccco2)c(C#N)c1C | -25% | -19% | 11 | -9% | -1% | -8%
Cc1ccc(OCCN)cc1C | . | 14% | . | . | . | .
SMILES | TDP1 cell noCPT | ALOX12 inh | IL-1B inflam inh | TDP1 cell CPT | HT1080 IDH1KD tx | HT1080-NT tox
COc1cccc(N2CCN(C(=O)c3ccc(CS(=O)c4ccc(C)cc4)o3)CC2)c1 (stereo not drawn) | 0.52µM* | -21% | 31 | 0.58µM* | 0.29µM* | 0.21µM*
Cc1nc(COc2ccc(C(=O)Nc3ccccc3N3CCOCC3)cc2)cs1 | 15µM* | 0% | ? | ? | -16% | -11%
COc1cc(C=O)cc(Br)c1OCc1cccc(C)c1 | . | -1% | . | . | . | .
Cc1cccc(C(=O)NC(=S)Nc2ccc(N3CCOCC3)cc2)c1 | ? | 45µM* | -7 | ? | 11% | 3%
O=C1CNC(=O)/C1=C/c1ccc(Br)cc1 | -26% | 33% | -4 | 1% | 13% | 16%
Cc1ccc(OCc2nc(C3CCN(C(=O)Cn4nc(C)cc4C)CC3)no2)cc1 | . | 16% | . | . | . | .
Cc1ccc(/C=N/NC(=O)CNC(=O)c2cccs2)cc1 | 1% | 9% | 7 | -1% | 11% | 12%
CCOc1ccc(-c2nonc2NC(=O)c2oc3ccc(Cl)cc3c2C)cc1 | 0.92µM* | -4% | . | 0.92µM* | . | .
CCCCCCNC(=O)n1cc(F)c(=O)[nH]c1=O | 15µM* | 0% | . | 11µM* | . | .
